Results published in PubChem BioAssay (Tox21).
Records with an inconclusive call do not appear. Calls of active or inactive are those of the source. Unless noted, calls come from the whole dose curve; as a rule, active = well fitted curve in the direction sought with a large enough effect in the repeat runs; inconclusive = weak or mixed curves; inactive = no such curve, though single readings can be large; an effect the other way counts as inactive or inconclusive.

Experiments:
[1] = target: Peroxisome proliferator-activated receptor delta (Homo sapiens) (UniProt Q03181); assay: qHTS assay to identify small molecule agonists of the peroxisome proliferator-activated receptor delta (PPARd) signaling pathway (AID 743212; calls by dose curve)
Peroxisome proliferator-activated receptor delta (Homo sapiens), sequence (Q03181 whole entry, looked up): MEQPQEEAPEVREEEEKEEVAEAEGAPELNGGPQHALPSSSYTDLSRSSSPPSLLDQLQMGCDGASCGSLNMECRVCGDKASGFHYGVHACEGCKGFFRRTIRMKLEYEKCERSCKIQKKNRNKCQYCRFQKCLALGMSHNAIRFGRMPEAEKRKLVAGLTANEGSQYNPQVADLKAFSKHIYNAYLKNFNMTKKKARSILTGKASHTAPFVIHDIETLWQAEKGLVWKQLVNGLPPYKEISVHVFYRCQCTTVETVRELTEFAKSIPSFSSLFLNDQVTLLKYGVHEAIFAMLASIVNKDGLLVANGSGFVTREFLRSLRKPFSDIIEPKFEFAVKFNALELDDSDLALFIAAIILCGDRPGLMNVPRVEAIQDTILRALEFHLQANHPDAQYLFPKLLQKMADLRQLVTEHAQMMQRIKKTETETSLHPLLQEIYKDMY
How it was run: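 HEK293H UAS-bla reporter cells, human PPARd system; compounds delivered in DMSO after 5 h plating, then at 37 C. Beta-lactamase FRET read, 2 h RT substrate step.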

[2] = qHTS assay to identify small molecule antagonists of the peroxisome proliferator-activated receptor delta (PPARd) signaling pathway - cell viability counter screen (AID 743213); note: nearly all actives have a fitted effect of over 50% in size
How it was run: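 CellTiter-Glo was added to PPARd-bla HEK293H wells following 17 h compound treatment in the presence of 300 nM L165041. Luminescence was recorded after 30 min at room temperature.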

[3] = target: Bile acid receptor (Homo sapiens) (UniProt Q96RI1); assay: qHTS assay to identify small molecule antagonists of the farnesoid-X-receptor (FXR) signaling pathway (AID 743217; active = well fitted inhibition curve with a large enough effect in the signal ratio in the repeat runs, not every such curve was filed as active; the % refers to the signal ratio)
Bile acid receptor (Homo sapiens), sequence (Q96RI1 whole entry, looked up): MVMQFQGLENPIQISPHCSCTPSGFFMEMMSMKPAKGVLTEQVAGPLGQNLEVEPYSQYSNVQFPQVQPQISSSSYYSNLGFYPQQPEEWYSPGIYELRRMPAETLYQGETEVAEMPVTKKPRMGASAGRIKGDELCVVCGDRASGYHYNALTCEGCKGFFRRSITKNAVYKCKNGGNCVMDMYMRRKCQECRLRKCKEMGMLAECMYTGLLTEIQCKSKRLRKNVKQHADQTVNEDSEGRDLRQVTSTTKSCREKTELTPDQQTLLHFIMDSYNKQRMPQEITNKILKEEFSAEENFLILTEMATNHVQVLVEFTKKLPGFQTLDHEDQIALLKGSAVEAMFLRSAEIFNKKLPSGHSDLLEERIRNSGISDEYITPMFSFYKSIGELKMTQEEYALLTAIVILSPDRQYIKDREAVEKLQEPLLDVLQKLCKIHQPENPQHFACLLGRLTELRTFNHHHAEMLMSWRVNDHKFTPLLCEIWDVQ
How it was run: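 FXR-UAS-bla HEK 293T cells (beta-lactamase reporter) given compound plus chenodeoxycholic acid (50 uM final), 16 h at 37C. LiveBLAzer B/G FRET substrate added for 2 h at room temperature; fluorescence read.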

[4] = qHTS assay to identify small molecule agonists of the farnesoid-X-receptor (FXR) signaling pathway - cell viability counter screen (AID 743218); note: nearly all actives have a fitted effect of over 45% in size
How it was run: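 FXR-UAS-bla HEK 293T cells exposed to compounds for 16 h at 37C. Cytotoxicity read in the same wells by CellTiter-Glo luminescence after 30 min at room temperature, following the beta-lactamase FRET read.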

[5] = target: Bile acid receptor (Homo sapiens) (UniProt Q96RI1); assay: qHTS assay to identify small molecule agonists of the farnesoid-X-receptor (FXR) signaling pathway (AID 743220; active = well fitted activation curve with a large enough effect in the signal ratio in the repeat runs, not every such curve was filed as active; the % refers to the signal ratio)
How it was run: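 Beta-lactamase reporter under UAS control in GeneBLAzer FXR HEK 293T cells (5000/well) measured with LiveBLAzer FRET substrate after 2 h at room temperature. Compound exposure lasted 16 h at 37C.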

[6] = qHTS assay to identify small molecule antagonists of the farnesoid-X-receptor (FXR) signaling pathway - cell viability counter screen (AID 743221; active = well fitted cell-killing curve with a large enough effect in the repeat runs, not every such curve was filed as active; note: nearly all actives have a fitted effect of over 50% in size)
How it was run: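 Luminescence from CellTiter-Glo measures cytotoxicity in GeneBLAzer FXR-UAS-bla HEK 293T cells. Cells were exposed to compounds with 50 uM chenodeoxycholic acid (final) for 16 h at 37 C, in wells also used for the reporter readout.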

[7] = qHTS assay to identify small molecule agonists of the vitamin D receptor (VDR) signaling pathway - cell viability counter screen (AID 743224); note: series mostly up to about 63 µM; nearly all actives have a fitted effect of over 50% in size
How it was run: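 VDR-bla cells, 4 h after plating, exposed to compounds for 16 h at 37C; viability then read in the same wells as CellTiter-Glo luminescence after 30 min at room temperature, following the bla FRET read.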

[8] = qHTS assay to identify small molecule antagonists of the vitamin D receptor (VDR) signaling pathway - cell viability counter screen (AID 743225); note: nearly all actives have a fitted effect of over 50% in size
How it was run: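 Read-out: CellTiter-Glo luminescence measured 30 min after reagent addition at room temperature. Cells were VDR-bla HEK 293T exposed 16 h at 37C, 5% CO2, to compound with 3 nM final calcitriol agonist.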

[9] = qHTS assay to identify small molecule agonists of the NFkB signaling pathway (AID 1159509; active = well fitted curve in the direction sought with a large enough effect in the signal ratio in the repeat runs, not every such curve was filed as active; the % refers to the signal ratio; note: series mostly up to about 61 µM)
How it was run: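 NFkB-bla ME-180 cells with a beta-lactamase reporter under an NF-kB response element were plated overnight, treated with compounds in DMSO for 5 hr at 37 C, then loaded with FRET substrate for 1.5 hr at room temperature.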

[10] = qHTS assay to identify small molecule agonists of the NFkB signaling pathway - cell viability counter screen (AID 1159515; calls by dose curve; note: series mostly up to about 61 µM; nearly all actives have a fitted effect of over 55% in size)
How it was run: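 NFkB-bla ME-180 cells, 2,000/well, plated overnight at 37 C; compound added for 5 hr at 37 C. Viability read in the same wells as the bla reporter, by CellTiter-Glo luminescence after 30 min at room temperature.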

[11] = qHTS assay to identify small molecule agonists of the endoplasmic reticulum stress response signaling pathway (AID 1159516; active = well fitted activation curve with a large enough effect in the signal ratio in the repeat runs, not every such curve was filed as active; the % refers to the signal ratio)
How it was run: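 CellSensor ESRE-bla HeLa cells, 1,500 per well, plated overnight, then exposed to compounds for 5 hr at 37 C. Beta-lactamase reporter read with LiveBLAzer B/G FRET substrate after 2 hr at room temperature, 405 nm excitation, 460 and 530 nm emission.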

[12] = qHTS assay to identify small molecule antagonists of the retinoid-related orphan receptor gamma (ROR-gamma) signaling pathway - cell viability counter screen (AID 1159520); note: nearly all actives have a fitted effect of over 50% in size
How it was run: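 Cytotoxicity was read from cellular ATP (CellTiter-Glo luminescence) after 16 hr at 37 C with 1 uM doxycycline induction. The inducer was added 2 hr after compound transfer to Tet-on ROR gamma CHO cells.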

[13] = target: Nuclear receptor ROR-gamma (Homo sapiens) (UniProt P51449); assay: qHTS assay to identify small molecule antagonists of the retinoid-related orphan receptor gamma (ROR-gamma) signaling pathway (AID 1159521)
How it was run: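 CHO Tet-on RORγ, RORE-luc reporter. Cpd 2 h pre-incubation, then dox hyclate 1 uM final, 16 h, 37 C/5% CO2. ONE-Glo luminescence; decrease = antagonist.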

[14] = qHTS assay to identify small molecule agonists of the AP-1 signaling pathway - cell viability counter screen (AID 1159525; calls by dose curve; note: nearly all actives have a fitted effect of over 55% in size)
How it was run: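 Luminescent ATP readout (Cell Titer Glo, 30 min RT), normalised to DMSO and tetra n-octyl ammonium bromide controls. Cells were ME-180 AP-1-bla in 0.5% dialyzed FBS Opti-MEM, with a 5 h, 37 °C compound exposure.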

[15] = qHTS assay to identify small molecule agonists of the AP-1 signaling pathway (AID 1159526; calls by dose curve)
[16] = target: Peroxisome proliferator-activated receptor delta (Homo sapiens) (UniProt Q03181); assay: qHTS assay to identify small molecule antagonists of the peroxisome proliferator-activated receptor delta (PPARd) signaling pathway (AID 743215; active = well fitted inhibition curve with a large enough effect in the signal ratio in the repeat runs, not every such curve was filed as active; the % refers to the signal ratio;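 note: cells stimulated with agonist L165041 at 300 nM final during compound exposure; series mostly up to about 62 µM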)
How it was run: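 PPARd-bla HEK293H cells (UAS-bla reporter) preincubated 5 h, then given compound plus 300 nM final L165041 agonist for 17 h at 37 C. Beta-lactamase activity read by LiveBLAzer B/G FRET substrate fluorescence after 2 h at room temperature.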

[17] = target: Vitamin D3 receptor (Homo sapiens) (UniProt P11473); assay: qHTS assay to identify small molecule agonists of the vitamin D receptor (VDR) signaling pathway (AID 743222; calls by dose curve)
Vitamin D3 receptor (Homo sapiens), sequence (P11473 whole entry, looked up): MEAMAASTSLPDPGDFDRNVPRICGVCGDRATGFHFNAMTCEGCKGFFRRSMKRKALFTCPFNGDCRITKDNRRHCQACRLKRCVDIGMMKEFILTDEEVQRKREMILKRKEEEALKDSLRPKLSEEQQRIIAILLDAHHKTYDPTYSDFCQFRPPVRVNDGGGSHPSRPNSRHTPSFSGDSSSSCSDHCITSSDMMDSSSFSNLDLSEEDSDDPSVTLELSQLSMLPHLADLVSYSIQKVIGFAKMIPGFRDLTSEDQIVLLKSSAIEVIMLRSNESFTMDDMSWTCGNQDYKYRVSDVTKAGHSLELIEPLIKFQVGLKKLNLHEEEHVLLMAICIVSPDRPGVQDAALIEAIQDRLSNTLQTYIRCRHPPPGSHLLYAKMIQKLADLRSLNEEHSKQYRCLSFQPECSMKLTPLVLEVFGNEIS
How it was run: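 VDR-bla cells plated 4 h at 37 C, then exposed to compounds for 16 h at 37 C. Beta-lactamase reporter activity measured by fluorescence after 2 h room-temperature loading with LiveBLAzer B/G FRET substrate.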

[18] = target: Vitamin D3 receptor (Homo sapiens) (UniProt P11473); assay: qHTS assay to identify small molecule antagonists of the vitamin D receptor (VDR) signaling pathway (AID 743223; active = well fitted inhibition curve with a large enough effect in the signal ratio in the repeat runs, not every such curve was filed as active; the % refers to the signal ratio)
How it was run: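 Antagonist mode uses 1alpha,25-dihydroxyvitamin D3 at 3 nM final as stimulus. VDR-bla cells receive compounds in DMSO, incubate 16 h at 37C, then a beta-lactamase FRET substrate for 2 h at room temperature before fluorescence measurement.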

[19] = qHTS assay to identify small molecule agonists of the peroxisome proliferator-activated receptor delta (PPARd) signaling pathway - cell viability counter screen (AID 743211); note: nearly all actives have a fitted effect of over 55% in size
How it was run: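 HEK293H PPARd-bla, 3000 cells/well; 5 h preincubation 37C/5% CO2; cpd in DMSO, 17 h 37C; B/G FRET substrate 2 h RT; CellTiter-Glo 30 min RT, luminescence.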

[20] = qHTS assay to identify small molecule agonists of the endoplasmic reticulum stress response signaling pathway - cell viability counter screen (AID 1159517; calls by dose curve)
How it was run: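 Cells, HeLa ESRE-bla; density, 1,500/well; dosing, 5 hr at 37 C, 5% CO2; readout, CellTiter-Glo luminescence after 30 min RT.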

Measured: Potency

CCN1CN(CC)CN(CC)C1
not listed: [16] | [17] | [18] | [19] | [20]
inactive: all other assays above

CC1(N)CCC(C(C)(C)N)CC1 (centres undefined)
not listed: [3] | [5] | [19] | [20]
inactive: all other assays above

CCNC(=O)/C=C/c1cccc(Br)c1
not listed: [3] | [5] | [13] | [14] | [20]
inactive: all other assays above

C/C=C(\C)C(=O)OCC/C=C\CC
not listed: [17] | [20]
inactive: all other assays above

NS(=O)(=O)c1cc2c(cc1Cl)NC(C(Cl)Cl)NS2(=O)=O (centres undefined)
not listed: [16] | [18] | [19] | [20]
inactive: all other assays above

c1ccccc1
not listed: [10]
inactive: all other assays above

CCCCC/C=C/CC(=O)OC
not listed: [1] | [3] | [5] | [12] | [13] | [14] | [16] | [17]
inactive: all other assays above

NS(=O)(=O)c1cc2c(cc1Cl)NC(CC1CCCC1)NS2(=O)=O (centres undefined)
not listed: [1] | [7] | [13] | [16] | [20]
inactive: all other assays above

CCOC(=O)OCC/C(SC(=O)OCC)=C(\C)N(C=O)Cc1cnc(C)nc1N
inactive: [19] | [4] | [6] | [17] | [18] | [7] | [9] | [10] | [11] | [12] | [15]

CC(=O)N1CCN(c2ccc(O)cc2)CC1
not listed: [1] | [3] | [5] | [16] | [17] | [19] | [20]
inactive: all other assays above

COc1cccc2sc(N)nc12
not listed: [6] | [17] | [20]
inactive: all other assays above

C[CH2][Ge]([Cl])([CH2]C)[CH2]C
not listed: [10]
inactive: all other assays above

CC1=CC[C@H](CC=O)C1(C)C
not listed: [6] | [20]
inactive: all other assays above

Nc1ccnc(=O)[nH]1
not listed: [3] | [5] | [8] | [18] | [20]
inactive: all other assays above

CC(Cl)COP(=O)(OCC(C)Cl)OCC(C)Cl (centres undefined)
not listed: [3] | [5] | [13] | [16] | [19] | [20]
inactive: all other assays above

CC(C)CCO
not listed: [3] | [5] | [20]
inactive: all other assays above

O=C(Oc1ccccc1C(=O)O)c1ccccc1O
not listed: [20]
inactive: all other assays above
